Assay results reported in PubChem BioAssay AID1159580 (chemical genetic matrix, 2015).
Hit rate of the full screen: of about 5,500 compounds, about 2,000 (36%) were called active. About 18% were inconclusive and are not listed. Rule as the data show it: active = normalized growth mostly below about 0.91 (no sharp cut-off); inconclusive = no clear call, values can overlap the other calls; inactive = mostly above about 0.92. The list shows a part of the results.

Experiment: chemical genetic growth profiling, strain panel (AID 1159580);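 also: tested at 20 µM; growth read once vehicle control cultures reached saturation at 30 °C; 1 = growth at the plate median or of vehicle wells; lower values mean less growth of the strain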
Details: S. cerevisiae deletion strains, growth OD

Measured: normalized growth

Nc1ccc(N=Nc2ccc(S(N)(=O)=O)cc2)c2ccccc12
inactive: locus YAL013W, strain DEP1, active compounds read low 0.999 | locus YBR229C, strain ROT2, active compounds read low 1 | locus YCL061C, strain MRC1, active compounds read low 0.998 | locus YDL101C, strain DUN1, active compounds read low 0.98 | locus YDR150W, strain NUM1, active compounds read low 0.906 | locus YEL061C, strain CIN8, active compounds read low 0.989 | locus YGR078C, strain PAC10, active compounds read low 1 | locus YGR229C, strain SMI1, active compounds read low 1 | locus YHR030C, strain SLT2, active compounds read low 1.04 | locus YHR087W, strain rtc3, active compounds read low 0.995 | locus YJL187C, strain SWE1, active compounds read low 1.01 | locus YJR043C, strain POL32, active compounds read low 1 | locus YJR075W, strain HOC1, active compounds read low 1.02 | locus YLR039C, strain RIC1, active compounds read low 0.983 | locus YLR058C, strain SHM2 (second series), active compounds read low 1.01 | locus YLR085C, strain ARP6, active compounds read low 1.03 | locus YLR262C, strain YPT6, active compounds read low 1 | locus YML094W, strain GIM5, active compounds read low 0.986 | locus YMR219W, strain ESC1, active compounds read low 0.994 | locus YMR263W, strain SAP30, active compounds read low 0.916 | locus YNL153C, strain GIM3, active compounds read low 1 | locus YNL298W, strain CLA4 (second series), active compounds read low 0.982 | locus YNL322C, strain KRE1, active compounds read low 0.997 | locus YNR030W, strain Alg12, active compounds read low 1.01 | locus YPL055C, strain LGE1, active compounds read low 0.893 | locus YPL241C, strain CIN2, active compounds read low 1 | locus YPR135W, strain CTF4, active compounds read low 1.06
